Structures are written as SMILES. Records with an inconclusive call do not appear. A call without a number means that no potency is given here. Active and inactive are the calls of the source. The call rests on the fitted dose curve; in most records, active means well fitted cell-killing curve with a large enough effect; inconclusive means small, poorly fitted or top-dose-only effect; inactive means flat fitted curve, though single readings scatter. Where a SMILES comes first, the peptide text is derived from it. [ ]: non-standard residue; d: D form. The star is where a group is joined. Sta = CC(C)C[C@H](N)[C@@H](O)CC(=O)O; Isovaleryl = CC(C)CC(=O)*

From PubChem BioAssay (NCATS) come the findings set out here.
Potency means the concentration at half of the fitted maximal effect.

The assay in a line: Quantitative highthroughput screen to assess conditional lethalithy of P12 Ichikawa cells grown in Human Plasma-Like Medium with dialyzed fetal bovine serum (HPLM+ds) (AID 1963879). Further: nearly all actives have a fitted effect of over 35% in size. Particulars: ATP luminescence, 48 h; Potency: viability; series mostly up to 45.8 µM. An excerpt:
Assay Provider: Jason Cantor Ph.D.
Department of Biochemistry
University of Wisconsin-Madison, Madison, WI, USA
Chemical screening studies have identified drug sensitivities across hundreds of cancer cell lines but most putative therapeutics fail to translate. Discovery and development of drug candidates in models that more accurately reflect nutrient levels in human blood is a major challenge. Here we performed high-throughput screens in conventional versus Human Plasma-Like Medium (HPLM) to identify compounds that were "missed" when screening using the artificial culture condition. Sets of conditional anticancer compounds spanned phases of clinical development and included non-oncology drugs were assessed. […] We also traced conditional phenotypes for several chemotherapeutics to availability of HPLM-specific metabolites and confirmed others for compounds whose reported targets are encoded by nonessential genes. Our findings establish generalizable strategies for exploiting conditional lethality in HPLM to reveal therapeutic candidates and mechanisms of action in cancer cells.
Described herein are the results of each viability screens against three cell lines: NOMO1 (an acute myeloid leukemia cell line); P12-Ichikawa (a T-cell acute lymphoblastic leukemia); and SEM (a B-cell ALL). Each assay was screened using 3 different cell culture media: homemade human plasma-Like medium with 10% dialyzed fetal bovine serum (HPLM+ds); RPMI1640 with 10% untreated FBS and 5mM glucose (RPMI+s); and RPMI1640 with 10% dialyzed fetal bovine serum and 5 mM glucose (RPMI+ds).
PROTOCOL TABLE (as described by Inglese J, Shamu CE and Guy RK. 2007)
SEQUENCE No. (e.g., 1, 2, 3, etc.); […] (e.g., Cells, Incubation, Reagent, etc.); VALUE and DESCRIPTION.
1; Cells; 5 uL; white, solid bottom 1536-well Greiner assay plate.
2; Compounds; 23 nL; Kalypsis pin tool (Wako USA) equipped with a 1536-well pin head to transfer to the assay plates.
3; Incubation; 48 hours; 37C incubation.
4; Reagent; 3 uL; CellTiter Glo (Promega).
5; Incubation; 5 min, room temperature
6; Detection; Luminescence, Viewlux PerkinElmer.
NOTES (numbers refer to Sequence numbers above)
1. Briefly, 5 ul of cell reagent was dispensed using a Multidrop Combi Dispenser. The NOMO1 and SEM cells were plated at 500 cells/well and the P12-Ichikawa line at 1000 cells/well.
2. After seeding the cells, 23 nL of MIPE 4.1 library compounds (in DMSO) were added to each plate using a Kalypsys 1536 Pintool dispenser. Bortezomib at final concentration of […] and DMSO were added to each plate as positive and negative controls respectively. For each screen, MIPE 4.1 compounds were added over an eleven-point concentration range […] in 3-fold dilutions.
3. Each plate was covered with a stainless steel gasketed lid to prevent evaporation and incubated for 48 hour at 37C, 95% relative humidity, and 5% CO2.
4-5. Three microliter CellTilter-GloTM luminescent substrate mix (Promega) reagent was added to the assay plate and incubated at room temperature for 5 min.
6. The luminescence signal was measured using a ViewLux (PerkinElmer) multiplate reader with a 2 second exposure time per plate. Data for each compound were normalized as percent viability such that measurements for DMSO and the empty well controls in each plate were defined as 100% and 0%, respectively.
Turning to `CCOC(=O)C1=C(N)Oc2ccc(Br)cc2C1C(C#N)C(=O)OCC` (stereo not given), the Potency result was “inactive”.

As for `CC(C)c1nc(CN(C)C(=O)N[C@H](C(=O)N[C@@H](Cc2ccccc2)C[C@H](O)[C@H](Cc2ccccc2)NC(=O)OCc2cncs2)C(C)C)cs1`, the Potency entry is “inactive”.

Consider `O=C(O)[C@H](Cc1c[nH]c2ccccc12)N1C(=O)c2ccccc2C1=O`, for which the Potency result is “inactive”.

For the compound `CCOC(=O)N1CCC(=C2c3ccc(Cl)cc3CCc3cccnc32)CC1`, the Potency result was “inactive”.

Regarding `CN1C(C(=O)Nc2ccccn2)=C(O)c2ccccc2S1(=O)=O`, the Potency was 11800 nM (active).

On to `COC(=O)Nc1nc2ccc(C(=O)c3cccs3)cc2[nH]1`, for which the Potency was 18.7 nM (active).

Turning to `CC(C)(Sc1cc(C(C)(C)C)c(O)c(C(C)(C)C)c1)Sc1cc(C(C)(C)C)c(O)c(C(C)(C)C)c1`, the Potency result is “inactive”.

With `CC(C)[C@H](CO)Nc1nc(Nc2cccc(Cl)c2)c2ncn(C(C)C)c2n1`, the Potency is 4180 nM (active).

Take `CCCCNc1cc(C(=O)O)cc(S(N)(=O)=O)c1Oc1ccccc1`: the Potency entry is “inactive”.

For the compound `CC(C)(C)c1cnc(CSc2cnc(NC(=O)C3CCNCC3)s2)o1`, the Potency is 166 nM (active).

`C=C(C)[C@@H]1CC[C@]2(C(=O)O)CC[C@]3(C)[C@H](CC[C@@H]4[C@@]5(C)CC[C@H](O)C(C)(C)[C@@H]5CC[C@]43C)[C@@H]12`: the Potency entry is “inactive”.

Take `N#C[C@H]1C[C@H]2C[C@@H]2N1C(=O)[C@@H](N)C12CC3CC(CC(O)(C3)C1)C2`: the Potency entry is “inactive”.

As to `CCOc1cc(C=C2C(=O)N(c3ccccc3)N=C2C)cc(Cl)c1OCC(=O)OC`, the Potency result was “inactive”.

Regarding `CCN(CC)C(=S)SSC(=S)N(CC)CC`, the Potency is 2960 nM (active).

On to `CC(=O)OCC(=O)[C@@]1(O)CC[C@H]2[C@@H]3CCC4=CC(=O)C=C[C@]4(C)[C@@H]3[C@@H](O)C[C@@]21C`, for which the Potency entry was “inactive”.

`COc1cc(NC(=O)c2ccc(-c3ccc(Cl)cc3)o2)cc(OC)c1`: the Potency result is “inactive”.

As to `Cn1cc(-c2ccc3nnc(C(F)(F)c4ccc5ncccc5c4)n3n2)cn1`, the Potency entry is “inactive”.

In the case of `CC(=O)OCC(=O)[C@@]1(O)CC[C@H]2[C@@H]3CCC4=CC(=O)CC[C@]4(C)[C@@H]3C(=O)C[C@@]21C`, the Potency result is “inactive”.

Turning to `CCn1cc(-c2ccnc3[nH]c(-c4cccc(CN(C)C)c4)cc23)c(-c2ccc(NC(=O)N(C)C)cc2)n1`, the Potency was 66.2 nM (active).

As for `c1ccc([C@H]2CN3CCSC3=N2)cc1`, the Potency entry was “inactive”.

As for `CC[C@@H]1C(=O)N(C)c2cnc(Nc3ccc(C(=O)NC4CCN(C)CC4)cc3OC)nc2N1C1CCCC1`, the Potency is 26.4 nM (active).

For the compound `O=C1NCCc2[nH]c(-c3ccncc3)cc21`, the Potency is 16600 nM (active).

With `Cn1cc(-c2[nH]c3cc(NC(=O)[C@H](N)C4CCCCC4)cc4c3c2C=NNC4=O)cn1`, the Potency was 16600 nM (active).

With `Cc1nccn1CC1CCc2c(c3ccccc3n2C)C1=O` (stereo not given), the Potency entry was “inactive”.

`CC[C@]12C=CCN3CC[C@@]4(c5cc([C@@]6(C(=O)OC)C[C@H]7C[C@@H](C(C)(F)F)CN(Cc8c6[nH]c6ccccc86)C7)c(OC)cc5N(C)[C@H]4[C@@](O)(C(=O)OC)[C@H]1OC(C)=O)[C@@H]32`: the Potency was 37.2 nM (active).

Turning to `Nc1nnc(-c2cccc(Cl)c2Cl)c(N)n1`, the Potency entry is “inactive”.

Turning to `CC=CC1=C(C(=O)O)N2C(=O)[C@H](NC(=O)[C@H](N)c3ccc(O)cc3)[C@@H]2SC1`, the Potency is 9350 nM (active).

Turning to `Cc1cnc(Nc2ccc(OCCN3CCCC3)cc2)nc1Nc1cccc(S(=O)(=O)NC(C)(C)C)c1`, the Potency entry was “inactive”.

For the compound `COc1cccc2nc(-c3cccs3)nc(NN3C(=O)C=C(C)C3=O)c12`, the Potency is 2090 nM (active).

For the compound `O=C(O)Cc1cccc(OCCCN(Cc2cccc(C(F)(F)F)c2Cl)CC(c2ccccc2)c2ccccc2)c1`, the Potency entry is “inactive”.

For the compound `CC(C)c1ccc2c(c1)c(SC(C)(C)C)c(CC(C)(C)C(=O)O)n2Cc1ccc(Cl)cc1`, the Potency result is “inactive”.

Turning to `CCC(=C(c1ccc(O)cc1)c1ccc(OCCNC)cc1)c1ccccc1`, the Potency was 4180 nM (active).

For `O=C(Nc1ccc([N+](=O)[O-])cc1Cl)c1cc(Cl)ccc1O`, the Potency was 3720 nM (active).

Consider `NC(=O)c1cccc(-c2cccc(OC(=O)NC3CCCCC3)c2)c1`, for which the Potency is 332 nM (active).

With `N[C@@H](C(=O)N[C@@H]1C(=O)N2C(C(=O)O)=C(Cl)CS[C@H]12)c1ccccc1`, the Potency result was “inactive”.

For `CC(C)CC(=O)N[C@H](C(=O)N[C@H](C(=O)N[C@@H](CC(C)C)[C@@H](O)CC(=O)N[C@@H](C)C(=O)N[C@@H](CC(C)C)[C@@H](O)CC(=O)O)C(C)C)C(C)C` (Isovaleryl-VV[Sta]A[Sta]-OH), the Potency entry is “inactive”.

Regarding `Cc1noc(NS(=O)(=O)c2ccc(N)cc2)c1C`, the Potency result is “inactive”.

With `CC1=NN(c2ccccc2)C(=O)C1`, the Potency result is “inactive”.

Regarding `CN(C)c1ccc(C2Nc3ccc4ccccc4c3C3=C2C(=O)CC(C)(C)C3)cc1Br` (stereo not given), the Potency entry was “inactive”.

Consider `CC(C)(O)c1cc2nc(-c3cnc(N)nc3)nc(N3CCOCC3)c2s1`, for which the Potency was 935 nM (active).
